Here are results for ten compounds from the supplement of paper PMC13380429.

For assay [1], the system named is Vero E6 infected with SARS-CoV-2. Put plainly: morphology score (similarity to uninfected cells); higher = more like uninfected cells. To be noted: 24 h.
For assay [2] the test system is unchanged. Put plainly: SARS-CoV-2 infection rate relative to infected DMSO; higher = more infection, active = 60 or less. To be noted: 24 h.

Take `C[C@H](NCc1ccc(OCc2ccccc2F)cc1)C(N)=O` [priralfinamide] (10 µM): the morphology score in assay [1] was -0.175. The SARS-CoV-2 infection rate in assay [2] was 114% (inactive).

Compound `CC1=CC(=O)c2ccccc2C1=O` [menadione] (10 µM) returned a morphology score in assay [1] of 0.144. For the same compound, in assay [2], the SARS-CoV-2 infection rate is 91% (inactive).

With `N[C@@H]1CN(c2c(F)cc3c(=O)c(C(=O)O)cn([C@@H]4C[C@@H]4F)c3c2Cl)CC12CC2` [sitafloxacin] (10 µM), in assay [1], the morphology score is -0.0334. In addition, the SARS-CoV-2 infection rate in assay [2] is 106% (inactive).

In assay [1], `CCN1CCC[C@H]1CNC(=O)c1c(OC)ccc(Br)c1OC` [remoxipride] (10 µM) returned a morphology score of 0.159. Further, the SARS-CoV-2 infection rate in assay [2] is 98.5% (inactive).

In the case of `CC(C)(C)c1cc(NC(=O)Nc2ccc(-c3cn4c(n3)sc3cc(OCCN5CCOCC5)ccc34)cc2)no1` [quizartinib] (10 µM), the morphology score in assay [1] is 0.177. Also, the SARS-CoV-2 infection rate in assay [2] is 97.5% (inactive).

As to `CN(C)CCCN1c2ccccc2CCc2ccccc21` [imipramine] (10 µM), in assay [1], the morphology score was -0.0385. Moreover, the SARS-CoV-2 infection rate in assay [2] was 92.5% (inactive).

For the compound `COc1cccc(CCc2ccccc2OCC(CN(C)C)OC(=O)CCC(=O)O)c1` (stereo not given) [sarpogrelate] (10 µM), in assay [1], the morphology score amounted to 0.198. Also, the SARS-CoV-2 infection rate in assay [2] is 100% (inactive).

In assay [1], `CCCCN1CCC(CCC(=O)c2cc(Cl)c(N)cc2OC)CC1` (10 µM) registered a morphology score of 0.237. In addition, the SARS-CoV-2 infection rate in assay [2] is 95% (inactive).

Compound `Cc1ccccc1NC(=O)Nc1ccc(CC(=O)N(C)[C@@H](CC(C)C)C(=O)NCC[C@H](NC(=O)[C@@H]2CCCN2S(=O)(=O)c2cc(Cl)cc(Cl)c2)C(=O)O)cc1` (10 µM) gave a morphology score in assay [1] of 0.157. Also, the SARS-CoV-2 infection rate in assay [2] was 91% (inactive).

`CN1C(=O)OC(C)(C)C1=O` [trimethadione] (10 µM) gave a morphology score in assay [1] of 0.1. Moreover, the SARS-CoV-2 infection rate in assay [2] was 106% (inactive).
